About 83,000 compounds went through this panel and 20% of them were active in at least one assay; those are over-represented in the sample as a whole.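 A percent growth of 40 corresponds to 60% growth inhibition; 0 means no net growth; -100 means all cells died. Active threshold: below 10.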 Active and inactive are the calls of the source.

One experiment concerns HOP-62 NSCLC. Description: NCI-60 one-dose screen, 48 h (100 = growth as untreated, 0 = no growth, -100 = all killed). The conditions noted are these: 10 µM unless noted.
Regarding `O=C(N/N=C/c1ccc(-c2ccc(O)cc2)o1)c1[nH]c2ccc(Br)cc2c1-c1ccccc1`, the growth is -11.3% (active).

As to `CC(=O)Nc1ccc(-c2cn(-c3cccc(C(=O)Nc4ccc(N5CCN(C)CC5)cc4)c3)nn2)cn1`, the growth is 60% (inactive).

Take `COc1cc2oc(-c3cccc(NC(=O)[C@H](Cc4ccccc4)NC(=O)OC(C)(C)C)c3)cc(=O)c2c(OC)c1OC`: the growth is 49% (inactive).

For another experiment, the system named is NCI-H460 lung. Described as above. The note with it: 10 µM unless noted.
In the case of `COc1cc(C2CC(c3cc(OC)c(OC)c(OC)c3)=NN2C(C)=O)ccc1OCc1ccccc1` (stereo not given), the growth is 24.3% (inactive).

In the case of `Cc1cc(N=C2NC(=O)CS2)n[nH]1`, the growth was 113% (inactive).

For the molecule `C=C1CC[C@@H]2[C@]3(C)COC(c4cn[nH]c4-c4ccc(OC)cc4)O[C@@H]3CC[C@@]2(C)[C@@H]1C/C=C1/C(=O)OCC1O` (stereo not given in full), the growth is -49.6% (active).

On to `COc1cc2c(c(OC)c1OC)C(=O)CC(c1cccc(NC(=O)c3cc(N)ccc3Cl)c1)O2` (stereo not given), for which the growth is 67.2% (inactive).

With `O=C(N=Nc1c(O)[nH]c2ccc(Cl)cc12)c1ccc2nc(-c3ccccc3)[nH]c2c1`, the growth was 26.3% (inactive).

Turning to `CNC(=O)c1cc(Oc2ccc3nc(NC(=O)Nc4cccc(OC(F)(F)F)c4)sc3c2)ccn1`, the growth is 29.9% (inactive).

On to `COc1cc2c(c(OC)c1OC)C(=O)CC(c1cccc(NC(=O)c3cc([N+](=O)[O-])ccc3Cl)c1)O2` (stereo not given), for which the growth is 30.8% (inactive).

As for `COc1ccc(C2=NN(C(C)=O)C(c3ccc(OCc4ccc(Cl)cc4)c(OC)c3)C2)cc1OC` (stereo not given), the growth was 41.3% (inactive).

Take `COc1ccc2cc([C@H](C)C(=O)N/N=C/c3ccc(Br)cc3)ccc2c1`: the growth was 100% (inactive).

Take `CCCCCCCCc1ccc(C(=O)Nc2ccc(C)cc2C(=O)O)cc1C`: the growth is 92.7% (inactive).

In the case of `CSc1ccccc1NC(=O)c1ccc2nn(/C(C#N)=C/c3ccccn3)nc2c1`, the growth is -36.9% (active).

Regarding `COCOc1ccc2c(=O)c(C)c(C(=O)N[C@@H](Cc3ccccc3)C(O)C(=O)NCCc3ccc(OC)cc3)oc2c1` (stereo not given in full), the growth was 133% (inactive).

For `CSc1ccc(C(=O)Nc2ccc3nnn(/C(C#N)=C/c4ccccn4)c3c2)cc1`, the growth is -40.1% (active).

Regarding `COc1ccc(NC(=O)Cn2c(/C=C/c3cccc([N+](=O)[O-])c3)nc3ccccc3c2=O)cc1`, the growth was 63% (inactive).

Turning to `CC1(C)CC[C@]2(C(=O)Nc3ccc(Br)cc3)CC[C@]3(C)C(=CCC4[C@@]5(C)C[C@@H](O)[C@H](O)[C@@](C)(CO)C5CC[C@]43C)C2C1` (stereo not given in full), the growth was -42.1% (active).

On to `N#Cc1c(-c2cccc(Cl)c2Cl)cc(-c2c[nH]c3ccccc23)[nH]c1=O`, for which the growth is 85.6% (inactive).

As for `O=c1onc(-c2cc3ccccc3nc2Cl)n1-c1cccc2ccccc12`, the growth was 51.7% (inactive).

As to `CCN(CC)CCOc1ccc(Nc2ncc3cc(-c4ccc(O)c(C#N)c4)c(=O)n(C)c3n2)cc1`, the growth is 85.3% (inactive).

Consider `Cc1ccc(NC(=O)[C@]23CCC(C)(C)CC2C2=CCC4[C@@]5(C)C[C@@H](O)[C@H](O)[C@@](C)(CO)C5CC[C@@]4(C)[C@]2(C)CC3)cc1` (stereo not given in full), for which the growth was 3.15% (active).

In the case of `N#Cc1c(NCc2ccccc2)n[nH]c1Nc1ccccc1`, the growth was 44.2% (inactive).

As for `CCCSc1nc(NCCc2c[nH]c3ccccc23)c(C#N)c(-c2ccc(OC)cc2)n1`, the growth is 19% (inactive).

Regarding `O=C(NNc1ccccc1)n1c(=O)c2ccccc2c(=O)n1-c1ccccc1`, the growth is 105% (inactive).

Consider `COc1cc(C2CC(c3cc(OC)c(OC)c(OC)c3)=NN2C(C)=O)ccc1OCc1ccc(F)cc1` (stereo not given), for which the growth is 49% (inactive).

On to `CN1CCN(Cc2ccc(C(=O)Nc3cccc(C#Cc4cccc5[nH]nc(N)c45)c3)cc2C(F)(F)F)CC1`, for which the growth was -25.3% (active).

`COc1ccc(C(=O)/C=C/c2cccc3ccccc23)cc1S(N)(=O)=O`: the growth is 2.2% (active).

As to `O=C(/C=C/c1ccc(O)c(O)c1)NC1CCOC1O` (stereo not given), the growth was 116% (inactive).

In the case of `C=C1CCC2C3(C)COC(c4ccccc4F)OC3CCC2(C)C1CC(O)C1=CCOC1=O` (stereo not given), the growth is 82.3% (inactive).

Turning to `COc1cc(/C=C/C(=O)c2ccc(C)cc2)ccc1Oc1nc(Nc2ccc(F)cc2)nc(N(C)C)n1`, the growth is 34.4% (inactive).

Take `COc1cc2oc(-c3cccc(C(=O)Nc4ccc(Cl)cc4)c3)cc(=O)c2c(OCCNC(=O)[C@@H](N)CCC(=O)O)c1OC`: the growth was 63.2% (inactive).

With `C=C1CCC2C3(C)COC(c4ccc(F)cc4)OC3CCC2(C)C1CC(O)C1=CCOC1=O` (stereo not given), the growth was 93.8% (inactive).

For `Cc1ccc(C(SCCNCc2cc(N(C)C)ccn2)(c2ccccc2)c2ccccc2)cc1`, the growth was -26.6% (active).

For `COc1ccc(-c2c(Nn3cnnn3)no[n+]2[O-])cc1`, the growth is 39.5% (inactive).

With `CC1=C(C(=O)c2ccccc2)C(c2cccc3ccccc23)n2c(nc3ccccc32)N1` (stereo not given), the growth is 87% (inactive).

`CC1(C)CC[C@]2(C(=O)Nc3ccccc3)CC[C@]3(C)C(=CCC4[C@@]5(C)C[C@@H](O)[C@H](O)[C@@](C)(CO)C5CC[C@]43C)C2C1` (stereo not given in full): the growth was 51.4% (inactive).

With `O=C(N/N=C/c1ccc(-c2ccc(O)cc2)o1)c1[nH]c2ccc(Br)cc2c1-c1ccccc1`, the growth was -11.3% (active).

`CC(=O)Nc1ccc(-c2cn(-c3cccc(C(=O)Nc4ccc(N5CCN(C)CC5)cc4)c3)nn2)cn1`: the growth is 90.4% (inactive).

As for `COc1cc2oc(-c3cccc(NC(=O)[C@H](Cc4ccccc4)NC(=O)OC(C)(C)C)c3)cc(=O)c2c(OC)c1OC`, the growth was 11.5% (inactive).

(Values after PubChem BioAssay (NCI).)
